What all share (assay): DAPPL (digital affinity profiling via proximity ligation, sequencing); 10 mM Tris-HCl pH 7.5, 50 mM NaCl, 1 mM DTT, 4% glycerol, room temperature, 30 min; GST-TFs on glutathione beads, 16-mer random dsDNA library, 0.1% formaldehyde crosslink after washing; high values mean tight binding
The target of one test is T1, FEV (Homo sapiens, UniProt Q99581 1-238).
T1 sequence: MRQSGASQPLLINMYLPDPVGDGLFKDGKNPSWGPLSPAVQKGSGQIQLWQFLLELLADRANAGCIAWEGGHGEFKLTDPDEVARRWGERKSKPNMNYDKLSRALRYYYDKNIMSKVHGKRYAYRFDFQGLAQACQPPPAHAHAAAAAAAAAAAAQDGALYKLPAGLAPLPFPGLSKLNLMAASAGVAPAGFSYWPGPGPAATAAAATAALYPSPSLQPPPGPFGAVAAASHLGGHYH
To be noted: protein: recombinant; tags: N-terminal GST; dsDNA, one strand shown. In short, it runs like this:
(§1)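 Human transcription factors fused to GST were expressed in yeast, captured on glutathione beads, given DNA barcodes and pooled with a GST-only negative control. Pools were incubated with 200 nmole of a 16-mer random double-stranded DNA library in Tris/NaCl/DTT/glycerol buffer at room temperature for 30 min. They were then washed, crosslinked with 0.1% formaldehyde, proximity-ligated (BsaI/T4 ligase, 1 h, 37 °C), PCR-amplified and sequenced on an Illumina NextSeq500. Binding signal is each 6-mer's read frequency for a factor divided by its frequency for the GST control.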

A further test deals with ETV5 (Homo sapiens, UniProt P41161 1-510). As to conditions: protein: recombinant; tags: N-terminal GST; dsDNA, one strand shown. In a few lines: as §1
In the next test the target is HSF1 (Homo sapiens, UniProt Q00613 1-529). As to conditions: protein: recombinant; tags: N-terminal GST; chain copies: 3; dsDNA, one strand shown. In short, it runs like this:
as §1

For a further test, the target named is T2, SPIC (Homo sapiens, UniProt Q8N5J4 1-248).
T2 sequence: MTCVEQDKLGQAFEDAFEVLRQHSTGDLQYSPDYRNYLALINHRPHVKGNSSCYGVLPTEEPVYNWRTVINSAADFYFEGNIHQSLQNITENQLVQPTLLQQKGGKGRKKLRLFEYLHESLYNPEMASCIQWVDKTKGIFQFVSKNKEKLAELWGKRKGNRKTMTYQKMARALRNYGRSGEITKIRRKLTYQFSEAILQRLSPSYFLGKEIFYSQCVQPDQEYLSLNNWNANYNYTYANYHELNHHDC
To be noted: protein: recombinant; tags: N-terminal GST; dsDNA, one strand shown. In short, it runs like this: as §1

Another test addresses ELF4 (Homo sapiens, UniProt Q99607 1-663). To be noted: protein: recombinant; tags: N-terminal GST; dsDNA, one strand shown. In short, it runs like this: as §1
The target of another test is T3, ELK4 (Homo sapiens, UniProt P28324-2 1-405).
T3 sequence: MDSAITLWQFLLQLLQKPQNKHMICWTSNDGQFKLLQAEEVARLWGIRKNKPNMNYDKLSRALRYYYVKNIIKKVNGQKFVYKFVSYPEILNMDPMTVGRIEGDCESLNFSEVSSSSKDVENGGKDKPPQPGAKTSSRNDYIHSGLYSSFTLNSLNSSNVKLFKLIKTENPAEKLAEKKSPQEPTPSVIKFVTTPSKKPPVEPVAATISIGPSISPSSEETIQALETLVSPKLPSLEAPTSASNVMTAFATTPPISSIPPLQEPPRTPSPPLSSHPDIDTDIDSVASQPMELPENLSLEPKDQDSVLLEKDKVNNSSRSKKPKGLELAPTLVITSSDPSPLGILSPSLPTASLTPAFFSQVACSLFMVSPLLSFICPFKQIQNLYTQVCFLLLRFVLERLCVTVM
To be noted: protein: recombinant; tags: N-terminal GST; dsDNA, one strand shown. In a few lines: as §1

In another test the target is T4, ETV2 (Homo sapiens, UniProt O00321 1-342).
T4 sequence: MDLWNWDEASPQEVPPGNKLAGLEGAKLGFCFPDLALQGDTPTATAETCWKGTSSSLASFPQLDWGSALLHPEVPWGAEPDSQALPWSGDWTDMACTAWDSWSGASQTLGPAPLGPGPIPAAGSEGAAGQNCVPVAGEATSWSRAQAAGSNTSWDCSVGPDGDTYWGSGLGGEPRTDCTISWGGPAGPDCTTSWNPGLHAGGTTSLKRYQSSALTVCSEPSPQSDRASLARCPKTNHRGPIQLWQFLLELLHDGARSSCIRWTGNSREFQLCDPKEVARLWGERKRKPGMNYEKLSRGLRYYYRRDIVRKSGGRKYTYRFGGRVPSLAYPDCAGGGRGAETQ
To be noted: protein: recombinant; tags: N-terminal GST; dsDNA, one strand shown. In a few lines: as §1

The target in a further test is T5, ELF3 (Homo sapiens, UniProt P78545 1-371).
T5 sequence: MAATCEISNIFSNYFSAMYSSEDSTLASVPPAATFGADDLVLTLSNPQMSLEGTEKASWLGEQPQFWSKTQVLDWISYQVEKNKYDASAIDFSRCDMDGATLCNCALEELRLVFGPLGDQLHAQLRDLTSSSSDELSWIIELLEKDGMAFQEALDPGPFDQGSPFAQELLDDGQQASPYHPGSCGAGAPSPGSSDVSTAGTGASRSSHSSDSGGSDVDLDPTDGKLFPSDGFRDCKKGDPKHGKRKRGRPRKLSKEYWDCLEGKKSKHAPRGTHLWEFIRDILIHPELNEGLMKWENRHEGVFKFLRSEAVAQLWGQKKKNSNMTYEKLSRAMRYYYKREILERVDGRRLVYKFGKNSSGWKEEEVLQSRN
As to conditions: protein: recombinant; tags: N-terminal GST; dsDNA, one strand shown. In short, it runs like this:
as §1

For a further test, the target named is CRX (Homo sapiens, UniProt O43186 1-299). As to conditions: protein: recombinant; tags: N-terminal GST; dsDNA, one strand shown. In short, it runs like this:
as §1

Another test concerns the target ETV1 (Homo sapiens, UniProt P50549 1-477). As to conditions: protein: recombinant; tags: N-terminal GST; dsDNA, one strand shown. In short, it runs like this:
as §1

Chain of ETV5 (P41161 whole entry): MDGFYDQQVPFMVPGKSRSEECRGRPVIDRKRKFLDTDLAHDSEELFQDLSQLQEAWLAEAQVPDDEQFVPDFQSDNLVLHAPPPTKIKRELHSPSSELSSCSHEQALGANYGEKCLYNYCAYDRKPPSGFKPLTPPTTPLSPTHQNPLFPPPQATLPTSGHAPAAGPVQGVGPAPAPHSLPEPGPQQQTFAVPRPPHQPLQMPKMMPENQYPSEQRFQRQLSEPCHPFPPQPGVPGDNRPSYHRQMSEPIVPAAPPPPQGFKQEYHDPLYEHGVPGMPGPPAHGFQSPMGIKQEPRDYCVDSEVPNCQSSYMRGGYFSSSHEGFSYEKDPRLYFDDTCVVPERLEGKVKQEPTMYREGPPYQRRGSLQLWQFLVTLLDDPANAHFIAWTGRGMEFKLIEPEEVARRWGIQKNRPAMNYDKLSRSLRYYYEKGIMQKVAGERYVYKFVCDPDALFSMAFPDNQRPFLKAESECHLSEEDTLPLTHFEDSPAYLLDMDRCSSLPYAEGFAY
Chain of CRX (O43186 whole entry): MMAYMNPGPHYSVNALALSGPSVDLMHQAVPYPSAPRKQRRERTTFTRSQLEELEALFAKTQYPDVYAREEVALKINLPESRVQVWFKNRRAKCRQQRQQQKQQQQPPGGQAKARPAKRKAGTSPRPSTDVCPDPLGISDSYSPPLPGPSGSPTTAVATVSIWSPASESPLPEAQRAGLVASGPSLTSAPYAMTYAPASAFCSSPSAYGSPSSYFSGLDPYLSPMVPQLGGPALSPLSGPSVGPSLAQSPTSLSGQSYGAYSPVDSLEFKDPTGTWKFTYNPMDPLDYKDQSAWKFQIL
Chain of ETV1 (P50549 whole entry): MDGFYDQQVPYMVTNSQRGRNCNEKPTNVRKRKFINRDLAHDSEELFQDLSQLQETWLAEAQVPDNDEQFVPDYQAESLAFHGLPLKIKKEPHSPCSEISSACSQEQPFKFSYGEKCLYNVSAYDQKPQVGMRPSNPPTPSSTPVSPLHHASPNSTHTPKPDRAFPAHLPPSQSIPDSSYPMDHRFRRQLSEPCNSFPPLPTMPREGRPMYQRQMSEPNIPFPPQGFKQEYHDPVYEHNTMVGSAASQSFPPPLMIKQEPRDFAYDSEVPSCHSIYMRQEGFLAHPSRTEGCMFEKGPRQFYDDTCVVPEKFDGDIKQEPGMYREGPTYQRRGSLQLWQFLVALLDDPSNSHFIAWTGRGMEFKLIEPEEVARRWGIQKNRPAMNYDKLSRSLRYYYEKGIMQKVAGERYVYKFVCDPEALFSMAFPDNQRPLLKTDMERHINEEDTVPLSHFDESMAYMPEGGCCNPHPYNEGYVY
Chain of ELF4 (Q99607 whole entry): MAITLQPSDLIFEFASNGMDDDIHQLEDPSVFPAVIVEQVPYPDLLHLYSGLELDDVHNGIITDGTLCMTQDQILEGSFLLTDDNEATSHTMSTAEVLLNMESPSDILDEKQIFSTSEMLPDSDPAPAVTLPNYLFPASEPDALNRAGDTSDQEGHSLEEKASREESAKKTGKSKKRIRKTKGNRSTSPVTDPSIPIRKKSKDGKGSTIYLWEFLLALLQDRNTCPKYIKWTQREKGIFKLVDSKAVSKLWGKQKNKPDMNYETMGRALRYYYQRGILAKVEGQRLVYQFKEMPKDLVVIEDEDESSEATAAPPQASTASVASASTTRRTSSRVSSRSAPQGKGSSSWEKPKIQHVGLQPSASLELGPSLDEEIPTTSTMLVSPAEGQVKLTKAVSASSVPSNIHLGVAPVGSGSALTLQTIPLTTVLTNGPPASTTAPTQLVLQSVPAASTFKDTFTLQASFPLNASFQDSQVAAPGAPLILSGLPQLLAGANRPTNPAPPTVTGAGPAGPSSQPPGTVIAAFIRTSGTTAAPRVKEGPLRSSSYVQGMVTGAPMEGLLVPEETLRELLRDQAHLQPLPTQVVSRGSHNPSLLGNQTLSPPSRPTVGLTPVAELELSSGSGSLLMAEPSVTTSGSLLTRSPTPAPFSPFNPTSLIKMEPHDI
Chain of HSF1 (Q00613 whole entry): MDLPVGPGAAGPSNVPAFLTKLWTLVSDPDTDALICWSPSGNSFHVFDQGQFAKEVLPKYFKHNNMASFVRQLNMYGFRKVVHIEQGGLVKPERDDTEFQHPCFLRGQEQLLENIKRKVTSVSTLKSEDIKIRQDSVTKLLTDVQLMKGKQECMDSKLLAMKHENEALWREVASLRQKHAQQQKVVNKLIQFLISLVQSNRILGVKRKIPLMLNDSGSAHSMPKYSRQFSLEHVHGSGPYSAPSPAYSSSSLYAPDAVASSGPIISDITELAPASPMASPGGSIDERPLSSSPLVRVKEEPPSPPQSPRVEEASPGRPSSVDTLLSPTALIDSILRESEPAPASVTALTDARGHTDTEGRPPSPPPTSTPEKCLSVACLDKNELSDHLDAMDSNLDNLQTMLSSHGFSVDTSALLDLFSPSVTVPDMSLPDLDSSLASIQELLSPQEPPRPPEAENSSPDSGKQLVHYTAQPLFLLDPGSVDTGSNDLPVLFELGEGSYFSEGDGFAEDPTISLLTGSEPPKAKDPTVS

For TTGTAC, the binding signal in the test with FEV was 1.52 fold enrichment (6-mer frequency, TF over GST control); with ETV5, 1.48 fold enrichment (6-mer frequency, TF over GST control); in the test with HSF1, 1.24 fold enrichment (6-mer frequency, TF over GST control); in the test with SPIC it was 1.46 fold enrichment (6-mer frequency, TF over GST control); with ELF4, 1.47 fold enrichment (6-mer frequency, TF over GST control); with ELK4, 1.55 fold enrichment (6-mer frequency, TF over GST control). Moreover, the binding signal was 1.48 fold enrichment (6-mer frequency, TF over GST control) with ETV2; 1.39 fold enrichment (6-mer frequency, TF over GST control) with ELF3; 1.2 fold enrichment (6-mer frequency, TF over GST control) with CRX; 1.24 fold enrichment (6-mer frequency, TF over GST control) with ETV1.

TTTGGT: the binding signal in the test with FEV is 1.37 fold enrichment (6-mer frequency, TF over GST control); with ETV5, 1.29 fold enrichment (6-mer frequency, TF over GST control); with HSF1, 1.36 fold enrichment (6-mer frequency, TF over GST control); with SPIC, 1.37 fold enrichment (6-mer frequency, TF over GST control); in the test with ELF4, 1.3 fold enrichment (6-mer frequency, TF over GST control); with ELK4 it was 1.44 fold enrichment (6-mer frequency, TF over GST control). The binding signal is 1.43 fold enrichment (6-mer frequency, TF over GST control) with ETV2; 1.17 fold enrichment (6-mer frequency, TF over GST control) with ELF3; 1.51 fold enrichment (6-mer frequency, TF over GST control) with CRX; 1.36 fold enrichment (6-mer frequency, TF over GST control) with ETV1.

Take CAACTC: the binding signal with FEV was 1.23 fold enrichment (6-mer frequency, TF over GST control); with ETV5 it was 1.22 fold enrichment (6-mer frequency, TF over GST control); with HSF1, 1.12 fold enrichment (6-mer frequency, TF over GST control); in the test with SPIC, 1.33 fold enrichment (6-mer frequency, TF over GST control); with ELF4 it was 1.27 fold enrichment (6-mer frequency, TF over GST control); with ELK4, 1.2 fold enrichment (6-mer frequency, TF over GST control). In addition, the binding signal with ETV2 was 1.3 fold enrichment (6-mer frequency, TF over GST control); with ELF3, 1.24 fold enrichment (6-mer frequency, TF over GST control); in the test with CRX it was 1.01 fold enrichment (6-mer frequency, TF over GST control); in the test with ETV1 it was 1.18 fold enrichment (6-mer frequency, TF over GST control).

As for CTGAGC, the binding signal with FEV is 1.21 fold enrichment (6-mer frequency, TF over GST control); with ETV5, 1.12 fold enrichment (6-mer frequency, TF over GST control); in the test with HSF1, 1.09 fold enrichment (6-mer frequency, TF over GST control); with SPIC, 1.08 fold enrichment (6-mer frequency, TF over GST control); with ELF4 it was 1.19 fold enrichment (6-mer frequency, TF over GST control); with ELK4, 1.14 fold enrichment (6-mer frequency, TF over GST control). The binding signal with ETV2 was 1.37 fold enrichment (6-mer frequency, TF over GST control); with ELF3 it was 1.16 fold enrichment (6-mer frequency, TF over GST control); with CRX it was 1.3 fold enrichment (6-mer frequency, TF over GST control); with ETV1 it was 1.15 fold enrichment (6-mer frequency, TF over GST control).

On to TACCGA, for which the binding signal is 1.11 fold enrichment (6-mer frequency, TF over GST control) in the test with FEV; 1.14 fold enrichment (6-mer frequency, TF over GST control) with ETV5; 1.21 fold enrichment (6-mer frequency, TF over GST control) with HSF1; 1.2 fold enrichment (6-mer frequency, TF over GST control) with SPIC; 1.18 fold enrichment (6-mer frequency, TF over GST control) with ELF4; 1.12 fold enrichment (6-mer frequency, TF over GST control) with ELK4. The binding signal with ETV2 is 1.04 fold enrichment (6-mer frequency, TF over GST control); in the test with ELF3 it was 1.3 fold enrichment (6-mer frequency, TF over GST control); in the test with CRX, 1.33 fold enrichment (6-mer frequency, TF over GST control); in the test with ETV1, 1.24 fold enrichment (6-mer frequency, TF over GST control).

On to CACTTG, for which the binding signal was 1.33 fold enrichment (6-mer frequency, TF over GST control) in the test with FEV; 1.41 fold enrichment (6-mer frequency, TF over GST control) with ETV5; 1.12 fold enrichment (6-mer frequency, TF over GST control) in the test with HSF1; 1.12 fold enrichment (6-mer frequency, TF over GST control) with SPIC; 1.45 fold enrichment (6-mer frequency, TF over GST control) in the test with ELF4; 1.43 fold enrichment (6-mer frequency, TF over GST control) with ELK4. Moreover, the binding signal is 1.36 fold enrichment (6-mer frequency, TF over GST control) with ETV2; 1.41 fold enrichment (6-mer frequency, TF over GST control) with ELF3; 1.1 fold enrichment (6-mer frequency, TF over GST control) with CRX; 1.36 fold enrichment (6-mer frequency, TF over GST control) in the test with ETV1.

As to TGGTAT, the binding signal was 1.26 fold enrichment (6-mer frequency, TF over GST control) with FEV; 1.37 fold enrichment (6-mer frequency, TF over GST control) with ETV5; 1.35 fold enrichment (6-mer frequency, TF over GST control) with HSF1; 1.39 fold enrichment (6-mer frequency, TF over GST control) with SPIC; 1.42 fold enrichment (6-mer frequency, TF over GST control) with ELF4; 1.47 fold enrichment (6-mer frequency, TF over GST control) with ELK4. In addition, the binding signal with ETV2 was 1.33 fold enrichment (6-mer frequency, TF over GST control); in the test with ELF3 it was 1.45 fold enrichment (6-mer frequency, TF over GST control); with CRX, 1.39 fold enrichment (6-mer frequency, TF over GST control); in the test with ETV1, 1.37 fold enrichment (6-mer frequency, TF over GST control).

Source of the values: publication PMC7862700, “An all-to-all approach to the identification of sequence-specific readers for epigenetic DNA modifications on cytosine”.
